Data published in the supplement of paper PMC6555819.

Each sequence was assayed on LXRb:RXRa (NR concentration 270 nM, RXRa partner concentration 90 nM) (assay: PBM binding z-score (relative to random genomic background probes); higher = stronger binding; sequences stand for … in GC…GCGATTGACAGCGTAGAATGAAGG).
How it was run: (§1)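 Ligand-free nuclear receptor dimers were applied to custom Agilent 4×180K protein-binding microarrays whose double-stranded probes carried direct-repeat seeds, single-nucleotide variants, half-site ablations and random human genomic background sequences in 34-nt variable regions. Incubation lasted 1 h. Binding z-scores were computed against the random background probes from regression-normalized fluorescence.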

First: CTATGTAGGTTAAGGGGGTCATTCAGTTTGAAAG
Second: CCGAGTAGGTTACGAGGGGGCCTTCAGTGCGAAT
The PBM binding z-score of the first is higher: 6.24 for the first, 3.94 for the second.

Compared with CCGAGTAGGTTACGAGGGGGCATTCACTGCGAAT, CCGAGTAGGTTACGAGGGGGCATTCATTGCGAAT is lower in PBM binding z-score: 6.21 for the first, 6.12 for the second.

Going from CTATATAGGTTAAGGGGGTCATTCAGTTTGAAAG to CAGAGTAGGTTACGAGGGGGCATTCAGTGCGAAT, the PBM binding z-score falls from 6.48 to 6.23.

Going from CTATGTAGGTTAAGGGGTTCATTCAGTTTGAAAG to CCGAGTAGGTTACGAGGCGGCATTCAGTGCGAAT, the PBM binding z-score falls from 3.8 to -0.1.

First: CTAAGTAGGTTAAGGGGGTCATTCAGTTTGAAAG
Second: TCGAGTAGGCTACGGGGGCATTCAGGGATGAAGA
The PBM binding z-score of the first is higher: 6.08 for the first, 3.17 for the second.

First: CCATGTAGGTTAAGGGGGTCATTCAGTTTGAAAG
Second: CTATGTAGGTTAAGGGTGTCATTCAGTTTGAAAG
The PBM binding z-score of the first is higher: 6.22 for the first, 1.33 for the second.

Compared with CTATGTAGGCTAAGGGGGTCATTCAGTTTGAAAG, CCGAGTAGGTTACGAGGGGGCTTTCAGTGCGAAT is lower in PBM binding z-score: 5.74 for the first, 4.05 for the second.

First: CTATGTAGGTTAAGGGGGTCATTCGGTTTGAAAG
Second: CTATGTTGGTTAAGGGGGTCATTCAGTTTGAAAG
The PBM binding z-score of the first is lower: 6.16 for the first, 6.28 for the second.

CCGAGTAGGTTACGAGGGGGCATCCAGTGCGAAT gave a PBM binding z-score of 5.77.

These sequences were tested on PPARa:RXRa (NR concentration 270 nM, RXRa partner concentration 90 nM) in the same assay as above.
How it was run: as §1

Going from CCGAGTAGGTTACGAGGGGGCATTCAATGCGAAT to CCGAGTAGGTTACGAGGGGGCATTTAGTGCGAAT, the PBM binding z-score falls from 3.62 to 3.54.

Going from TCGAGTAGGTTACGGGGGGATTCAGGGATGAAGA to CTGAGTAGGTTACGAGGGGGCATTCAGTGCGAAT, the PBM binding z-score rises from 3.11 to 3.73.

First: CTATGTAGGTTAAGGGGGTCATACAGTTTGAAAG
Second: CTATGTAGGTTAAGGGGGTCTTTCAGTTTGAAAG
The PBM binding z-score of the first is higher: 6.21 for the first, 4.64 for the second.

First: CCGAGTAGGTTACGAGGGGGCAATCAGTGCGAAT
Second: CCGAGTAGGTTACCAGGGGGCATTCAGTGCGAAT
The PBM binding z-score of the first is lower: 3.34 for the first, 3.43 for the second.

Going from TCGAGTCGGTTACGGGGGCATTCAGGGATGAAGA to TCGAGTAGGTTACGGGGACATTCAGGGATGAAGA, the PBM binding z-score falls from 2.75 to 2.4.

Going from CTATGTAGGTTAAGGGGGTCATTCCGTTTGAAAG to CTATGTAGGTTGAGGGGGTCATTCAGTTTGAAAG, the PBM binding z-score falls from 6.1 to 5.54.

Compared with CCGAGTGGGTTACGAGGGGGCATTCAGTGCGAAT, CCGAGTAGGTTATGAGGGGGCATTCAGTGCGAAT is higher in PBM binding z-score: 3.08 for the first, 3.29 for the second.

Compared with CCGAGTAGGTAACGAGGGGGCATTCAGTGCGAAT, CCGGGTAGGTTACGAGGGGGCATTCAGTGCGAAT is higher in PBM binding z-score: 2.83 for the first, 3.54 for the second.

First: CCGAGTAGCTTACGAGGGGGCATTCAGTGCGAAT
Second: CTATGAAGGTTAAGGGGGTCATTCAGTTTGAAAG
The PBM binding z-score of the first is lower: 1.77 for the first, 5.65 for the second.

Compared with CCGAGTAGGTTACGAGGAGGCATTCAGTGCGAAT, CTCTGTAGGTTAAGGGGGTCATTCAGTTTGAAAG is higher in PBM binding z-score: 1.26 for the first, 5.68 for the second.

First: CTATGGAGGTTAAGGGGGTCATTCAGTTTGAAAG
Second: TCGAGTAGGTTACGGGGGCATTCACGGATGAAGA
The PBM binding z-score of the first is higher: 6.28 for the first, 4.38 for the second.

Going from CTATGTAGGTTAAGGGGGTCATTCAGTTTGAAAG to CCGAGTAGGTTACGAGGGGGCCTTCAGTGCGAAT, the PBM binding z-score falls from 6.31 to 2.44.

First: CCGAGTAGGTTACGAGGGGGCATTCACTGCGAAT
Second: CCGAGTAGGTTACGAGGGGGCATTCATTGCGAAT
The PBM binding z-score of the first is higher: 3.49 for the first, 3.42 for the second.

First: CTATATAGGTTAAGGGGGTCATTCAGTTTGAAAG
Second: CAGAGTAGGTTACGAGGGGGCATTCAGTGCGAAT
The PBM binding z-score of the first is higher: 6.33 for the first, 3.54 for the second.

Compared with CTATGTAGGTTAAGGGGTTCATTCAGTTTGAAAG, CCGAGTAGGTTACGAGGCGGCATTCAGTGCGAAT is lower in PBM binding z-score: 4.75 for the first, 1.06 for the second.

Going from CTAAGTAGGTTAAGGGGGTCATTCAGTTTGAAAG to TCGAGTAGGCTACGGGGGCATTCAGGGATGAAGA, the PBM binding z-score falls from 6.01 to 2.56.

Compared with CCATGTAGGTTAAGGGGGTCATTCAGTTTGAAAG, CTATGTAGGTTAAGGGTGTCATTCAGTTTGAAAG is lower in PBM binding z-score: 5.88 for the first, 4.61 for the second.

Going from CTATGTAGGCTAAGGGGGTCATTCAGTTTGAAAG to CCGAGTAGGTTACGAGGGGGCTTTCAGTGCGAAT, the PBM binding z-score falls from 5.31 to 2.66.

First: CTATGTAGGTTAAGGGGGTCATTCGGTTTGAAAG
Second: CTATGTTGGTTAAGGGGGTCATTCAGTTTGAAAG
The PBM binding z-score of the first is higher: 6.15 for the first, 5.26 for the second.

CCGAGTAGGTTACGAGGGGGCATCCAGTGCGAAT showed a PBM binding z-score of 3.24.

These sequences were tested on PPARg:RXRa (NR concentration 180 nM, RXRa partner concentration 90 nM) in the same assay as above.
How it was run: as §1

First: CCGAGTAGGTTACGAGGGGGCATTCAATGCGAAT
Second: CCGAGTAGGTTACGAGGGGGCATTTAGTGCGAAT
The PBM binding z-score of the first is higher: 2.64 for the first, 1.87 for the second.

Going from TCGAGTAGGTTACGGGGGGATTCAGGGATGAAGA to CTGAGTAGGTTACGAGGGGGCATTCAGTGCGAAT, the PBM binding z-score falls from 5.11 to 4.46.

Compared with CTATGTAGGTTAAGGGGGTCATACAGTTTGAAAG, CTATGTAGGTTAAGGGGGTCTTTCAGTTTGAAAG is lower in PBM binding z-score: 8.81 for the first, 7.24 for the second.

Going from CCGAGTAGGTTACGAGGGGGCAATCAGTGCGAAT to CCGAGTAGGTTACCAGGGGGCATTCAGTGCGAAT, the PBM binding z-score falls from 2.49 to 2.1.

Going from TCGAGTCGGTTACGGGGGCATTCAGGGATGAAGA to TCGAGTAGGTTACGGGGACATTCAGGGATGAAGA, the PBM binding z-score rises from 1.46 to 3.19.

Going from CTATGTAGGTTAAGGGGGTCATTCCGTTTGAAAG to CTATGTAGGTTGAGGGGGTCATTCAGTTTGAAAG, the PBM binding z-score falls from 8.1 to 4.5.

First: CCGAGTGGGTTACGAGGGGGCATTCAGTGCGAAT
Second: CCGAGTAGGTTATGAGGGGGCATTCAGTGCGAAT
The PBM binding z-score of the first is higher: 1.75 for the first, 1.69 for the second.

First: CCGAGTAGGTAACGAGGGGGCATTCAGTGCGAAT
Second: CCGGGTAGGTTACGAGGGGGCATTCAGTGCGAAT
The PBM binding z-score of the first is lower: 1.05 for the first, 1.6 for the second.

First: CCGAGTAGCTTACGAGGGGGCATTCAGTGCGAAT
Second: CTATGAAGGTTAAGGGGGTCATTCAGTTTGAAAG
The PBM binding z-score of the first is lower: -0.443 for the first, 5.21 for the second.

Going from CCGAGTAGGTTACGAGGAGGCATTCAGTGCGAAT to CTCTGTAGGTTAAGGGGGTCATTCAGTTTGAAAG, the PBM binding z-score rises from 0.943 to 6.59.

Compared with CTATGGAGGTTAAGGGGGTCATTCAGTTTGAAAG, TCGAGTAGGTTACGGGGGCATTCACGGATGAAGA is lower in PBM binding z-score: 6.41 for the first, 5.82 for the second.

Going from CTATGTAGGTTAAGGGGGTCATTCAGTTTGAAAG to CCGAGTAGGTTACGAGGGGGCCTTCAGTGCGAAT, the PBM binding z-score falls from 9 to 1.5.

First: CCGAGTAGGTTACGAGGGGGCATTCACTGCGAAT
Second: CCGAGTAGGTTACGAGGGGGCATTCATTGCGAAT
The PBM binding z-score of the first is lower: 2.33 for the first, 2.64 for the second.

First: CTATATAGGTTAAGGGGGTCATTCAGTTTGAAAG
Second: CAGAGTAGGTTACGAGGGGGCATTCAGTGCGAAT
The PBM binding z-score of the first is higher: 8.85 for the first, 3.69 for the second.

Going from CTATGTAGGTTAAGGGGTTCATTCAGTTTGAAAG to CCGAGTAGGTTACGAGGCGGCATTCAGTGCGAAT, the PBM binding z-score falls from 7.11 to 0.984.

Compared with CTAAGTAGGTTAAGGGGGTCATTCAGTTTGAAAG, TCGAGTAGGCTACGGGGGCATTCAGGGATGAAGA is lower in PBM binding z-score: 8.37 for the first, 1.6 for the second.

First: CCATGTAGGTTAAGGGGGTCATTCAGTTTGAAAG
Second: CTATGTAGGTTAAGGGTGTCATTCAGTTTGAAAG
The PBM binding z-score of the first is lower: 7.38 for the first, 8.17 for the second.

First: CTATGTAGGCTAAGGGGGTCATTCAGTTTGAAAG
Second: CCGAGTAGGTTACGAGGGGGCTTTCAGTGCGAAT
The PBM binding z-score of the first is higher: 5.77 for the first, 1.29 for the second.

First: CTATGTAGGTTAAGGGGGTCATTCGGTTTGAAAG
Second: CTATGTTGGTTAAGGGGGTCATTCAGTTTGAAAG
The PBM binding z-score of the first is higher: 8.47 for the first, 4.14 for the second.

CCGAGTAGGTTACGAGGGGGCATCCAGTGCGAAT showed a PBM binding z-score of 2.67.
